Each structure is given as a SMILES string. For part of these data: Entries with a potency or affinity are not part of this list.

The results in this text go back to ChEMBL document CHEMBL4296182, “CO-ADD screening of NIH NCI Diversity Set V”.

Assay [1] concerns Staphylococcus aureus. The assay is described as follows: Antibacterial activity against Staphylococcus aureus MRSA ATCC 43300 (CO-ADD:GP_020); MIC in CAMBH media using NBS plates, by Resazurin F(560/590). The class given is functional. The following applies: Concentration 20 uM, ASSAY_TEST Inhibition of Bacterial Growth, detection method Resazurin, Fluorescence (ex560/em590), MEDIA CAMHB, plate type 384well, CORNING #3640, time 18 hr.

The test system of assay [2] is Acinetobacter baumannii. The assay is described as follows: Antibacterial activity against Acinetobacter baumannii ATCC 19606 (CO-ADD:GN_034); MIC in CAMBH media using NBS plates, by Resazurin F(560/590). The class given is functional. The following applies: Concentration 20 uM, ASSAY_TEST Inhibition of Bacterial Growth, detection method Resazurin, Fluorescence (ex560/em590), MEDIA CAMHB, plate type 384well, CORNING #3640, time 18 hr.

For assay [3], the system named is Escherichia coli. The assay is described as follows: Antibacterial activity against Escherichia coli ATCC 25922 (CO-ADD:GN_001); MIC in CAMBH media using NBS plates, by Resazurin F(560/590). The conditions noted are these: Concentration 20 uM, ASSAY_TEST Inhibition of Bacterial Growth, detection method Resazurin, Fluorescence (ex560/em590), MEDIA CAMHB, plate type 384well, CORNING #3640, time 18 hr. The class given is functional. On the technique in general: Resazurin is reduced to fluorescent resorufin, in cell work by metabolically active cells.

For assay [4], the system named is Klebsiella pneumoniae. The following applies: Concentration 20 uM; ASSAY_TEST Inhibition of Bacterial Growth; detection method Absorption (OD600); MEDIA CAMHB; plate type 384well; NBS; CORNING #3640; time 18 hr.
The subject of assay [5] is Candida albicans. The conditions noted are these: 20 µM.
For assay [6], the system named is Cryptococcus neoformans. The following applies: Concentration 20 uM; ASSAY_TEST Inhibition of Fungal Growth; detection method Resazurin; Absorption (OD600-OD570); plate type 384well; NBS; CORNING #3640.

Regarding `COC(=O)c1c[n+]([O-])ccc1OC`, the Inhibition in assay [1] was -9.06%; in assay [2], -1.68%; in assay [3] it was -4.59%; in assay [4], 7.09%; in assay [5], -2.55%; in assay [6], -2.93%.

Turning to `O=C(Nc1ccc2ncccc2c1)Nc1ccc2ncccc2c1`, the Inhibition was 9.01% in assay [1]; -26.89% in assay [2]; 13.25% in assay [3]; 9.25% in assay [4]; 0.58% in assay [5]; -19.53% in assay [6].

Take `S=C1N(c2ccccc2)CN(C2CCCCC2)CN1c1ccccc1`: the Inhibition in assay [1] is 0.84%; in assay [2], 12.71%; in assay [3] it was -2.84%; in assay [4], 1.62%; in assay [5] it was 3.07%; in assay [6], -5.37%.

On to `CS(=O)(=O)O.OC(c1cc(C(F)(F)F)nc2c(Cl)cc(Cl)cc12)C1CCCCN1` (stereo not given), for which the Inhibition in assay [1] was 10.44%; in assay [2], 6.66%; in assay [3], 19.86%; in assay [4] it was 9.3%; in assay [5], 1%; in assay [6], -0.51%.

Regarding `Cn1nc(N)c2ncc(C(Cl)(Cl)Cl)nc21`, the Inhibition is -7.62% in assay [1]; -8.78% in assay [2]; 5.5% in assay [3]; 9.07% in assay [4]; 10.5% in assay [5]; -10.84% in assay [6].

As to `CN1CCC=C(C(=O)N2c3ccccc3Sc3ccc(Cl)cc32)C1.O=C(O)CCC(=O)O`, the Inhibition in assay [1] is 8.59%; in assay [2], -10%; in assay [3], 17.87%; in assay [4], -0.76%; in assay [5] it was -1.22%; in assay [6] it was -4.64%.

For `COc1ccc(OCC(O)CN2CCN(c3ccc(Cl)cc3)CC2)cc1` (stereo not given), the Inhibition in assay [1] was -0.5%; in assay [2] it was 8.48%; in assay [3], 10.52%; in assay [4], 5.97%; in assay [5], -0.41%; in assay [6], -11.59%.

With `COc1cc2oc3cc(C)oc(=O)c3c2cc1OC`, the Inhibition was 14.15% in assay [1]; 0.41% in assay [2]; 8.42% in assay [3]; 14.11% in assay [4]; 1.88% in assay [5]; -16.92% in assay [6].

For `CN(C)c1ccc2c(c1)Sc1cc(N(C)C)ccc1N2C(=O)c1ccccc1`, the Inhibition in assay [1] is -9.71%; in assay [2], 0.08%; in assay [3], 1.67%; in assay [4], 25.07%; in assay [5], 11%; in assay [6], -3.81%.

Take `Cc1ccc(NC(=O)NNC(=O)CSC2CCc3ccccc32)c(C)c1` (stereo not given): the Inhibition in assay [1] is 19.06%; in assay [2], 5.57%; in assay [3] it was 0.84%; in assay [4], 5.08%; in assay [5], 2.67%; in assay [6], -10.98%.

As for `Clc1nc(NCCc2ccccc2)c2c[nH]nc2n1`, the Inhibition is 2.77% in assay [1]; 12.4% in assay [2]; 0.9% in assay [3]; 13.65% in assay [4]; 5.89% in assay [5]; -10.39% in assay [6].

Turning to `O=C(NC1CCCCC1)c1cc2ccccc2cc1O`, the Inhibition in assay [1] was 11.46%; in assay [2], 7.31%; in assay [3], 4.75%; in assay [4], 14.67%; in assay [5], 0.86%; in assay [6], -3.07%.

Consider `NC(=O)c1ccccc1NC(=O)c1ccccc1Cl`, for which the Inhibition in assay [1] is -3.45%; in assay [2] it was -12.19%; in assay [3] it was 7.56%; in assay [4] it was 6.89%; in assay [5], 2.67%; in assay [6] it was -15.77%.

As for `COc1c(NC=O)c2c(c([N+](=O)[O-])c1OC)C(=O)OC2`, the Inhibition amounted to 1.34% in assay [1]; 7.55% in assay [2]; 3.05% in assay [3]; 24.74% in assay [4]; 5.38% in assay [5]; 2.82% in assay [6].

`CC1(C)OC2C(CO)OC(n3cnc4c(S)ncnc43)C2O1` (stereo not given): the Inhibition in assay [1] is 1.89%; in assay [2], -15.97%; in assay [3] it was 11.94%; in assay [4] it was 6.21%; in assay [5], 4.06%; in assay [6], -14.25%.

As to `c1ccc2c(c1)cnc1ccccc12` [PHENANTHRIDINE], the Inhibition was 1.61% in assay [1]; -6.38% in assay [2]; 4.54% in assay [3]; 11.56% in assay [4]; 4.34% in assay [5]; -7.16% in assay [6].

With `Nc1cc(O)nc2ncnn12`, the Inhibition in assay [1] was 9.25%; in assay [2] it was -2.47%; in assay [3] it was 7.96%; in assay [4] it was 6.69%; in assay [5], -0.84%; in assay [6] it was -4.53%.

As to `O=C1C(Br)=Cc2cccc3cccc1c23`, the Inhibition was 13.47% in assay [1]; -14.96% in assay [2]; 6.58% in assay [3]; 7.6% in assay [4]; 32.2% in assay [5]; 12.78% in assay [6].

With `Cn1ncc2c(O)nc(N)nc21`, the Inhibition in assay [1] is 6%; in assay [2], -7.72%; in assay [3] it was 12.24%; in assay [4], 14.42%; in assay [5] it was -0.53%; in assay [6], 20.28%.

Take `CCC(CC)c1ncc[nH]1`: the Inhibition in assay [1] is -6.72%; in assay [2] it was -6.57%; in assay [3], 9.75%; in assay [4] it was 17.39%; in assay [5], -1.38%; in assay [6], -3.12%.

`NCc1c(O)ccc2ccccc12`: the Inhibition in assay [1] is 7.19%; in assay [2] it was -7.97%; in assay [3], -11.88%; in assay [4] it was 11.42%; in assay [5], 3.27%; in assay [6] it was 15.16%.

On to `CCCc1nc(NC(=O)c2ccccc2)nc(NC(=O)c2ccccc2)n1`, for which the Inhibition in assay [1] is -10.01%; in assay [2] it was -7.86%; in assay [3], 8.74%; in assay [4] it was 10.41%; in assay [5] it was 3.97%; in assay [6], -9.1%.

Turning to `CC(=O)NCC1(O)CCCC(C)C1` (stereo not given), the Inhibition in assay [1] is 7.69%; in assay [2], -13.88%; in assay [3], 5.11%; in assay [4] it was 9.82%; in assay [5] it was 1.28%; in assay [6], -5.78%.

Regarding `O=C(Nc1ccccc1-c1ccccc1)C(=O)Nc1ccccc1-c1ccccc1`, the Inhibition in assay [1] is 3.9%; in assay [2] it was -8.51%; in assay [3], -14.91%; in assay [4], 2.5%; in assay [5] it was 2.13%; in assay [6], 4.35%.

Regarding `OCc1ncc(-c2ccccc2)s1`, the Inhibition in assay [1] was -7.34%; in assay [2], -9.91%; in assay [3], 3.7%; in assay [4], 5.05%; in assay [5], 2.13%; in assay [6] it was -4.82%.

As usually defined, the Inhibition is the relative decrease from the control value, in per cent.
